From PubChem BioAssay AID1159580 (chemical genetic matrix, 2015)
The campaign covered roughly 5,500 compounds. About 2,000 (36%) were called active. About 18% were inconclusive and are not listed. No stated cut-off is given here; in the data, active means normalized growth mostly below about 0.91 (no sharp cut-off); inconclusive means no clear call, values can overlap the other calls; inactive means mostly above about 0.92. Some of the results follow.

Assay: chemical genetic growth profiling, strain panel (AID 1159580);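 further: tested at 20 µM; growth read once vehicle control cultures reached saturation at 30 °C; 1 = growth at the plate median or of vehicle wells; lower values mean less growth of the strain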
Conditions: growth OD

Measured: normalized growth

CC[C@@H](CO)NC(=O)[C@@H]1C=C2c3cccc4[nH]cc(c34)C[C@H]2N(C)C1
inactive: S. cerevisiae deletion strains, locus YKL009W, strain mrt4, active compounds read low 0.999 | S. cerevisiae deletion strains, locus YKL068W, active compounds read low 0.996 | S. cerevisiae deletion strains, locus YKL085W, strain MDH1 (second series), active compounds read low 1.02 | S. cerevisiae deletion strains, locus YKL085W, strain MDH1, active compounds read low 1.02 | S. cerevisiae deletion strains, locus YKL160W, strain elf1, active compounds read low 0.982 | S. cerevisiae deletion strains, locus YKL190W, strain CNB1, active compounds read low 0.997 | S. cerevisiae deletion strains, locus YKR001C, strain vps1, active compounds read low 0.947 | S. cerevisiae deletion strains, locus YKR026C, strain gcn3, active compounds read low 1 | S. cerevisiae deletion strains, locus YKR091W, strain srl3, active compounds read low 0.997 | S. cerevisiae deletion strains, locus YLL001W, strain dnm1, active compounds read low 0.982 | S. cerevisiae deletion strains, locus YLL026W, active compounds read low 0.986 | S. cerevisiae deletion strains, locus YLL041C, strain sdh2, active compounds read low 1 | S. cerevisiae deletion strains, locus YLR027C, strain aat2, active compounds read low 0.993 | S. cerevisiae deletion strains, locus YLR039C, strain RIC1, active compounds read low 1.04 | S. cerevisiae deletion strains, locus YLR058C, strain SHM2, active compounds read low 0.989 | S. cerevisiae deletion strains, locus YLR102C, strain apc9, active compounds read low 0.985 | S. cerevisiae deletion strains, locus YLR113W, strain HOG1, active compounds read low 1.03 | S. cerevisiae deletion strains, locus YLR221C, strain rsa3, active compounds read low 0.999 | S. cerevisiae deletion strains, locus YLR258W, strain gsy2, active compounds read low 1 | S. cerevisiae deletion strains, locus YLR262C, strain YPT6 (second series), active compounds read low 0.991 | S. cerevisiae deletion strains, locus YLR262C, strain YPT6, active compounds read low 1.06 | S. cerevisiae deletion strains, locus YLR268W, strain sec22, active compounds read low 0.985 | S. cerevisiae deletion strains, locus YLR320W, strain mms22, active compounds read low 0.98 | S. cerevisiae deletion strains, locus YLR330W, strain CHS5, active compounds read low 0.992 | S. cerevisiae deletion strains, locus YLR342W, strain FKS1 (second series), active compounds read low 0.983 | S. cerevisiae deletion strains, locus YLR342W, strain FKS1, active compounds read low 0.982 | S. cerevisiae deletion strains, locus YLR357W, strain rsc2, active compounds read low 0.978 | S. cerevisiae deletion strains, locus YLR370C, strain arc18, active compounds read low 1 | S. cerevisiae deletion strains, locus YLR371W, strain rom2, active compounds read low 0.986 | S. cerevisiae deletion strains, locus YLR384C, strain iki3, active compounds read low 0.997 | S. cerevisiae deletion strains, locus YLR418C, strain cdc73, active compounds read low 0.926 | S. cerevisiae deletion strains, locus YML016C, strain PPZ1, active compounds read low 0.978 | S. cerevisiae deletion strains, locus YML032C, strain rad52, active compounds read low 0.971 | S. cerevisiae deletion strains, locus YML120C, strain ndi1, active compounds read low 1.01 | S. cerevisiae deletion strains, locus YML124C, strain tub3, active compounds read low 0.987 | S. cerevisiae deletion strains, locus YMR058W, strain fet3, active compounds read low 0.99 | S. cerevisiae deletion strains, locus YMR078C, strain ctf18, active compounds read low 0.996 | S. cerevisiae deletion strains, locus YMR125W, strain sto1, active compounds read low 1.01 | S. cerevisiae deletion strains, locus YMR129W, active compounds read low 1 | S. cerevisiae deletion strains, locus YMR205C, strain PFK2, active compounds read low 0.993 | S. cerevisiae deletion strains, locus YMR223W, strain ubp8, active compounds read low 0.961 | S. cerevisiae deletion strains, locus YMR231W, strain pep5, active compounds read low 0.992 | S. cerevisiae deletion strains, locus YMR263W, strain SAP30, active compounds read low 1.01 | S. cerevisiae deletion strains, locus YMR307W, strain GAS1, active compounds read low 0.972 | S. cerevisiae deletion strains, locus YNL067W, strain RPL9B, active compounds read low 1.04 | S. cerevisiae deletion strains, locus YNL071W, strain lat1, active compounds read low 1 | S. cerevisiae deletion strains, locus YNL128W, strain TEP1, active compounds read low 1.01 | S. cerevisiae deletion strains, locus YNL153C, strain GIM3, active compounds read low 1.02 | S. cerevisiae deletion strains, locus YNL183C, strain NPR1, active compounds read low 0.978 | S. cerevisiae deletion strains, locus YNL209W, strain ssb2, active compounds read low 1 | S. cerevisiae deletion strains, locus YNL233W, strain BNI4, active compounds read low 0.983 | S. cerevisiae deletion strains, locus YNL248C, strain rpa49, active compounds read low 1 | S. cerevisiae deletion strains, locus YNL250W, strain rad50, active compounds read low 0.978 | S. cerevisiae deletion strains, locus YNL271C, strain bni1, active compounds read low 0.981 | S. cerevisiae deletion strains, locus YNL298W, strain CLA4, active compounds read low 0.999 | S. cerevisiae deletion strains, locus YNL307C, strain MCK1, active compounds read low 0.973 | S. cerevisiae deletion strains, locus YNL322C, strain KRE1 (second series), active compounds read low 0.993 | S. cerevisiae deletion strains, locus YNL322C, strain KRE1, active compounds read low 0.997 | S. cerevisiae deletion strains, locus YNR049C, strain mso1, active compounds read low 0.999 | S. cerevisiae deletion strains, locus YNR052C, strain pop2, active compounds read low 0.996 | S. cerevisiae deletion strains, locus YOL006C, strain TOP1, active compounds read low 1.03 | S. cerevisiae deletion strains, locus YOL012C, strain htz1 0.998 | S. cerevisiae deletion strains, locus YOL147C, strain pex11, active compounds read low 0.994 | S. cerevisiae deletion strains, locus YOR001W, strain rrp6, active compounds read low 0.992 | S. cerevisiae deletion strains, locus YOR061W, strain CKA2, active compounds read low 0.991 | S. cerevisiae deletion strains, locus YOR069W, strain VPS5, active compounds read low 0.986 | S. cerevisiae deletion strains, locus YOR070C, strain gyp1, active compounds read low 1 | S. cerevisiae deletion strains, locus YOR080W, strain dia2, active compounds read low 0.994 | S. cerevisiae deletion strains, locus YOR083W, strain WHI5, active compounds read low 0.963 | S. cerevisiae deletion strains, locus YOR106W, strain vam3, active compounds read low 0.993 | S. cerevisiae deletion strains, locus YOR136W, strain idh2, active compounds read low 0.986 | S. cerevisiae deletion strains, locus YOR144C, strain elg1, active compounds read low 0.984 | S. cerevisiae deletion strains, locus YOR184W, strain ser1, active compounds read low 0.966 | S. cerevisiae deletion strains, locus YOR231W, strain MKK1, active compounds read low 1.03 | S. cerevisiae deletion strains, locus YOR265W, strain rbl2, active compounds read low 1.01 | S. cerevisiae deletion strains, locus YOR270C, strain vph1, active compounds read low 1.03 | S. cerevisiae deletion strains, locus YOR290C, strain snf2, active compounds read low 1 | S. cerevisiae deletion strains, locus YOR316C, strain cot1, active compounds read low 0.987 | S. cerevisiae deletion strains, locus YPL051W, strain arl3, active compounds read low 0.992 | S. cerevisiae deletion strains, locus YPL055C, strain LGE1, active compounds read low 1.07 | S. cerevisiae deletion strains, locus YPL078C, strain atp4, active compounds read low 0.98 | S. cerevisiae deletion strains, locus YPL106C, strain sse1, active compounds read low 0.981 | S. cerevisiae deletion strains, locus YPL240C, strain hsp82, active compounds read low 0.995 | S. cerevisiae deletion strains, locus YPL241C, strain CIN2, active compounds read low 0.997 | S. cerevisiae deletion strains, locus YPL256C, strain CLN2, active compounds read low 1.1 | S. cerevisiae deletion strains, locus YPR119W, strain clb2, active compounds read low 0.989 | S. cerevisiae deletion strains, locus YPR141C, strain kar3, active compounds read low 0.992 | S. cerevisiae deletion strains, locus YPR163C, strain tif3, active compounds read low 0.987 | S. cerevisiae deletion strains, locus YPR167C, strain met16, active compounds read low 0.987 | S. cerevisiae deletion strains, strain wtn01, active compounds read low 0.975 | S. cerevisiae strains, strain wild type, active compounds read low 0.982
